Screening data from PubChem.
TSG101-PTAP inh: blocks PTAP/TSG101 interaction to inhibit HIV-1 budding | Q99816 | AID 493005 | Fluorescence polarization, FITC-PTAP peptide / Tsg101 binding | Potency, µM (doses to about 115 µM), for the others: at the highest dose activity change, negative = inhibition, usual class: inhibitors | 340,000 tested, under 10 active; active = well fitted inhibition curve with a large enough effect in the main read-out, with a control signal flat, not every such curve was filed as active; inconclusive = small, poorly fitted or top-dose-only effect, or effect the other way, or a change in a side signal; inactive = no such curve, though single readings can be large or run the other way; note: potency is the fitted concentration of half-maximal effect; % of control where 0% means no effect
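Fluorescence anisotropy tracks displacement of a FITC-tagged PTAP peptide (50 nM) from the Tsg101 binding domain (10 uM), following a 20 min room-temperature incubation at pH 7.5.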
Vif-APOBEC3F blk: inhibitors of Vif-A3F interaction | Potency, µM (titrated, usually from 46.1 µM), for the others: at the highest dose activity, negative = active | HeLa A3F-eYFP + Vif (tagged APOBEC3F with the HIV-1 protein that degrades it), YFP fluorescence increase | 390,000 compounds, 0.2% hits; note: potency is the fitted concentration of half-maximal effect; % of control where 0% means no effect; nearly all actives have a fitted effect of over 65% in size
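HeLa cells stably expressing Vif plus C-terminally eYFP-tagged A3F were seeded, incubated overnight at 37 deg C, dosed with compound, incubated overnight again at 37 deg C. Yellow fluorescence (Ex 488/Em 500-530) reported blocked Vif-mediated A3F-eYFP degradation.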
ALOX12 inh: blocks human arachidonate 12S-lipoxygenase; 580,000 compounds, 1.1% hits; Potency, µM (series often up to 108 µM), without a hit: at the top dose activity change, negative = inhibition, actives largely listed as inhibitors; purified 12hLO, xylenol orange hydroperoxide absorbance; note: potency is the fitted concentration of half-maximal effect; % is set by controls: 0 for no effect and ±100 for the full control effect
Target sequence (P18054 whole entry, looked up): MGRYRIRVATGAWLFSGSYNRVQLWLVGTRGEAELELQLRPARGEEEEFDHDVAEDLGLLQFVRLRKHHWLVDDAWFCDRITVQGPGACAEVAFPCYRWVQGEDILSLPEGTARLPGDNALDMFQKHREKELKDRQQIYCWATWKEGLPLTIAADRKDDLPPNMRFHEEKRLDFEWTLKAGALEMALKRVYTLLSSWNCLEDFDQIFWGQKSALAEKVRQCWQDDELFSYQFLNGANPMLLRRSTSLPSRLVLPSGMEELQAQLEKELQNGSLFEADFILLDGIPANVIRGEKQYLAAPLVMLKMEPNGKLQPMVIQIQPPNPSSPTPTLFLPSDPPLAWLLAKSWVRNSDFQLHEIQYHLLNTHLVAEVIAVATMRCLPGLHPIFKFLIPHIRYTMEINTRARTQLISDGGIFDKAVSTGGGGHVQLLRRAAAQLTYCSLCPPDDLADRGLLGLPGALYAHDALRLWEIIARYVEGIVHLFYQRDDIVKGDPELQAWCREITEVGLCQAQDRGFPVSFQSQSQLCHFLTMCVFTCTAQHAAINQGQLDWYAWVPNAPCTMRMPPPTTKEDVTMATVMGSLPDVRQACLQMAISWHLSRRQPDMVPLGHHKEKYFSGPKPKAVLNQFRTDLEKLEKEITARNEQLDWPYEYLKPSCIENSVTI
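Purified human 12hLO (150 nM final) in 25 mM Hepes, 0.01% Triton X-100, pH 7.0 was preincubated 15 min at room temperature with compound. Then 40 uM arachidonic acid was added, 30 min. Hydroperoxide was read by Fe-XO absorbance ratio 573/405 nm.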
ASM inhibitor: human S-ASM enzyme inhibition | placental ASM, HMU-PC fluorogenic substrate, 60 min | Potency, µM (titrated, usually from 57.5 µM), for inactives: at the highest dose activity change, negative = inhibition, usual class: inhibitors | 340,000 compounds, 0.006% hits | AID 504937; note: potency is the fitted concentration of half-maximal effect
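Fluorogenic HMU-PC substrate (9 uM final) is turned over by placental ASM in 60 min at 37 C after a 10 min compound preincubation. Reaction ended by alkaline stop (pH 10), with fluorescence read at 386/447 nm.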
Akt phos inh: blocks phosphorylation of Akt; Neuro2A IGF-stimulated pAkt S473 HTRF, 20 min; stronger effect = lower value; activity change, % for hits at 50 µM; 360,000 compounds, 0.32% hits; AID 651550; in the data active = activity change below about -80%; inconclusive = mostly about -51% to -80%; note: % is set by controls: 0 for no effect and ±100 for the full control effect
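Single-point screen (50 µM final compound) in Neuro2A cells stimulated 20 min with 6 nM IGF at 37 deg C. After lysis, Ser473-phosphorylated Akt read by HTRF (ex 330 nm, em 615/665 nm) as the 665/615 ratio.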
Vif-A3G inh: blocks the Vif interaction with human APOBEC3G; Q9HC16; HeLa A3G-eYFP + Vif (tagged APOBEC3G with the HIV-1 protein that degrades it), YFP fluorescence, overnight; 410,000 compounds, 0.076% hits; Potency, µM (top dose mostly 46.1 µM), for inactives: at the highest dose activity, negative = active, hits mostly inhibitors; AID 602310; note: potency is the fitted concentration of half-maximal effect; % is set by controls: 0 for no effect and ±100 for the full control effect; nearly all actives have a fitted effect of over 60% in size
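Read-out is eYFP fluorescence (Ex 488/Em 500-530) from Vif-expressing HeLa A3G-eYFP cells; more signal means A3G escaped Vif-mediated degradation. Cells plated overnight, compound pinned in, incubated overnight at 37 deg C.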
Starred values were filed as active, the others as inactive; i = inactive; u = inconclusive; x = no result given; ! = a repeat was not active; [ ] = another dose, or the depositor's remark. An excerpt weighted towards active compounds, which were near 1.4% of everything screened. Unless noted, calls come from the whole dose curve; as a rule, active = well fitted curve in the direction sought with a large enough effect; inconclusive = small, poorly fitted or top-dose-only effect, or another doubt; inactive = no such curve, though single readings can be large; an effect the other way counts as inactive or inconclusive.

SMILES	TSG101-PTAP inh	Vif-APOBEC3F blk	ALOX12 inh	ASM inhibitor	Akt phos inh	Vif-A3G inh
Cc1nn(C)c(C)c1CC(=O)Nc1nc(-c2ccc(F)cc2)c(C)s1	x	x	-23.5%	x	x	x
O=[N+]([O-])c1cccc(-c2ccc(/C=N/NC(=S)Nc3ccccc3)o2)c1	-5.0%	-17.1%	-2.1%	-13.6%	i	-3.0%
O=C(NCc1ccc(-c2nc3ccccc3s2)o1)c1ccccc1Br	x	x	-21.0%	x	x	x
Cc1ccc(N2C(=O)CS/C2=C(\C(Cl)=C(Cl)Cl)[N+](=O)[O-])cc1	1.0%	25.1µM*	u	0.1%	i	u
COc1cccc(S(=O)(=O)N2CCCN(C)c3ccccc32)c1	x	x	22.4µM*	x	x	x
COc1ccccc1N1C(=O)C(Cl)=C(Nc2ccccc2O)C1=O	-5.4%	22.4µM*	u	-1.2%	i	u
O=C(NCc1ccccc1)c1cccc2c1C(=O)c1ccc(/C=C/c3ccccc3)cc1S2(=O)=O	11.9%	10µM*	-27.0%	16.6%	i	-30.4%
CCOc1c(Br)cc(/C=C(/C#N)C(=O)OCCOC)cc1OC	x	x	-6.2%	x	x	x
Cc1ccc(S(=O)(=O)Nc2nc3n(n2)C(c2ccc(Cl)cc2)C=C(c2ccccc2)N3)cc1 (stereo unspecified)	x	u	u	x	x	-28.0%
Cc1ccc(OCCNCc2ccccc2)c(C)c1	1.0%	-2.5%	u	-3.9%	i	-1.8%
CCCOC(=O)C(C#N)c1nc2ccccc2nc1Cl (stereo unspecified)	x	x	17.8µM*	x	x	x
CC(C)(C)c1cc(CN(CCO)CCO)cc(C(C)(C)C)c1O	-6.3%	-16.2%	15.8µM*	-0.1%	x	1.0%
O=C(O)c1cc(-c2ccc(/C=N/NC(=S)Nc3ccccc3)o2)ccc1Cl	-3.7%	-1.8%	28.2µM*	45.7%	i	1.6%
CC1=NN(c2ccccc2)C(=O)/C1=C/C=C/c1ccccc1	-1.9%	u	16.7%	-22.4%	i	u
Cn1c(COc2cccc3cccnc23)nnc1SCC(=O)O	-0.7%	0.8%	7.94µM*!	-2.7%	i	4.1%
O=C1NC2(CCN(CC3CCCC3)CC2)Oc2ccccc21	x	x	25.1µM*	x	x	x
O=S(=O)(N[C@H]1CO[C@H]2[C@@H]1OC[C@@H]2n1cc(-c2ccccn2)nn1)c1cccs1	x	x	63.1µM*	x	x	x
CCS(=O)(=O)c1nn2c(N)c(/C=C3/C=CC(=O)C(OC)=C3)c(=O)nc2s1	42.0%	20µM*	-26.8%	-10.7%	i	-8.3%
COc1cccc(CN2CCN(c3ncccn3)CC2)c1	-3.2%	5.1%	0.794µM*	4.0%	i	1.4%
CN(C)S(=O)(=O)c1cccc(NC(=S)N/N=C/c2cccc(O)c2)c1	1.2%	2.4%	-7.8%	-2.8%	i	0.2%
CCNc1nc(Oc2ccc(C(=O)OC)cc2)nc(SC)n1	-6.9%	1.9%	-21.8%	-1.0%	i	-16.9%
O=S(=O)(Cc1coc(-c2cccc(Cl)c2)n1)CC1CCCO1 (stereo unspecified)	x	x	24.5%	x	x	x
Cc1oc(-c2ccccc2F)nc1CS(=O)(=O)CC(=O)NCCN(C)C	x	x	21.4%	x	x	x
CC(C)C(=O)N1CCN(C(=O)c2nn(C)c(=O)c3ccccc23)CC1	x	x	29.2%	x	x	x
CC1=CCCC(C)(C)C12CCC(C)O2 (stereo unspecified)	x	x	9.7%[176 µM]	x	x	x
SMILES	TSG101-PTAP inh	Vif-APOBEC3F blk	ALOX12 inh	ASM inhibitor	Akt phos inh	Vif-A3G inh
COc1cc(C2(c3ccc(O)c(OC)c3)C(=O)Nc3c(C)cc(Br)cc32)ccc1O	-2.7%	2.4%	25.1µM*	-7.6%	i	-0.6%
Cc1onc(-c2ccccc2)c1C(=O)NC(=S)NNC(=O)c1ccncc1	0.2%	5.9%	-15.0%	4.9%	i	-6.0%
CCCNC(=O)COC(=O)c1nn(Cc2ccccc2)c(=O)c2ccccc12	x	x	-13.1%	x	x	x
O=C(NC12CC3CC(CC(C3)C1)C2)c1ccc(-c2nc3ccccc3s2)s1	x	x	-10.0%	x	x	x
Cc1cccc(C(C)NNC(=O)C(O)(c2cccc(C)c2)c2cccc(C)c2)c1 (stereo unspecified)	x	x	-5.7%	x	x	x
COc1cccc(C(=O)c2c[nH]c(C(=O)NCc3ccco3)c2)c1	1.5%	0.4%	69.1%	0.2%	-112.2%*	-6.6%
